According to PubChem BioAssay (NCATS):
Inconclusive results are not listed. The source made the active and inactive calls. Calls follow the shape of the dose curve; as a rule, active = well fitted inhibition curve with a large enough effect; inconclusive = small, poorly fitted or top-dose-only effect; inactive = no such curve, though single readings can be large or run the other way.

Assay: Primary qHTS for inhibitors of nuclear receptor binding SET domain protein 2 (NSD2) in an RCH-ACV wild type WT cells (2C) (AID 1645877); also: nearly all actives have a fitted effect of over 70% in size
Conditions: RCH-ACV (leukaemia line) NSD2 WT (2C) viability, CellTiter-Glo, 72 h; series mostly up to 44.9 µM; activity change, negative = cell killing: at the top concentration
% is scaled to controls: 0 for no effect and ±100 for the full control effect.

Row | SMILES | activity change, negative = cell killing | outcome
1 | CC(C)CC(=O)OC[C@@]1(O)C[C@@]23CC[C@H]4[C@@](C)(CCC[C@@]4(C)C(=O)O)[C@@H]2CC[C@@H]1C3 | -30.8% [at 17.3 µM] (inactive) | 
2 | C=C(C(=O)O)[C@@H]1CC[C@@]2(C)CC[C@@H](O)C(=C)C2C1 (some centres not stated) | -22.6% (inactive) | 
3 | C=C1CCc2occ(C)c2[C@H]2[C@H]1[C@@]13O[C@@]1(C[C@@H](C)[C@H]3OC(C)=O)[C@H]1O[C@@]21C | -9.89% (inactive) | 
4 | O=C(OC[C@H]1O[C@@H](Oc2ccccc2COC(=O)C2(O)C=CCCC2O)[C@H](O)[C@@H](O)[C@@H]1O)c1ccccc1 (some centres not stated) |  | inactive [at 17.3 µM]
5 | O=C(Nc1ccn(Cc2c(F)cccc2C(F)(F)F)n1)c1c(F)cccc1F | -25.3% [at 9.23 µM] (inactive) | 
6 | NC1Nc2ccccc2C1(N)CC1NC(=O)C(Cc2ccccc2)NC(=O)C(Cc2ccccc2)NC1=O (configuration not stated) | -36.1% [at 17.3 µM] (inactive) | 
7 | CC1(C)O[C@H]2CC(=O)OC[C@@]23C1=C(O)C(=O)[C@]1(C)C3CC[C@@]2(C)[C@H](c3ccoc3)OC(=O)[C@H]3O[C@]321 (some centres not stated) | 3.52% [at 17.3 µM] (inactive) | 
8 | Cc1c(NC(=O)N2CCOCC2)ccc2c1c1ccccc1n2C(C)C |  | inactive
9 | C=C(COC(=O)C(C)C)C1Oc2cc(C(C)=O)ccc2C1OC(=O)C(C)C (configuration not stated) | -4.21% (inactive) | 
10 | COc1cc(/C=C/CO[C@@H]2O[C@H](CO)[C@@H](O)[C@H](O)[C@H]2O)cc(OC)c1O[C@@H]1O[C@H](CO)[C@@H](O)[C@H](O)[C@H]1O | -15.8% [at 17.3 µM] (inactive) | 
11 | C=C1CCC2C(C)(C)CCC[C@]2(C)[C@H]1CC/C(C)=C/C(=O)O (some centres not stated) | -20% (inactive) | 
12 | C/C(CO)=C1/CCC23COC(C2)C(O)(C(=O)O)CCC13 (configuration not stated) | -11.5% (inactive) | 
